{"source": "the supplement of paper PMC9023506", "note": "Counter-ions that a name gives are not always drawn.", "data": [{"system": "Danio rerio larvae (5 dpf)", "assay": "habituation to 1-s acoustic pulses, difference vs DMSO (percentage points (treated minus DMSO)); higher = more of the behaviour than the DMSO vehicle control", "conditions": "10 µM; exposure time: 3 h pre-incubation + 3 h imaging", "method": "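5-dpf wild-type zebrafish larvae were imaged in 96-well plates. They were treated with 190 Tocris FDA-approved drugs at 10 µM (1 µl/ml DMSO) for 3 h before and 3 h during imaging at 28.5 °C, 48 larvae per drug. Automated image analysis gave % time moving and optomotor responses. Values are drug group mean minus DMSO vehicle mean (n=844), in percentage points, for 10 behaviours.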", "values": [{"smiles": "N#Cc1ccc(C(c2ccc(C#N)cc2)n2cncn2)cc1", "note": "[Letrozole]", "habituation to 1-s acoustic pulses": 2.44}, {"smiles": "O=c1[nH]c(=O)n([C@H]2C[C@H](O)[C@@H](CO)O2)cc1C(F)(F)F", "note": "[Trifluorothymidine]", "habituation to 1-s acoustic pulses": 4.64}, {"smiles": "C/C(O)=C(\\C#N)C(=O)Nc1ccc(C(F)(F)F)cc1", "note": "[Teriflunomide]", "habituation to 1-s acoustic pulses": -1.26}, {"smiles": "OCCN(CCO)c1nc(N2CCCCC2)c2nc(N(CCO)CCO)nc(N3CCCCC3)c2n1", "note": "[Dipyridamole]", "habituation to 1-s acoustic pulses": 0.822}, {"smiles": "C[C@]12CCC(=O)C=C1CC[C@@H]1[C@@H]2[C@@H](O)C[C@@]2(C)[C@H]1CC[C@]2(O)C(=O)CO", "note": "[Hydrocortisone]", "habituation to 1-s acoustic pulses": 2.73}, {"smiles": "CCCC1O[C@@H]2C[C@H]3[C@@H]4CCC5=CC(=O)C=C[C@]5(C)[C@H]4[C@@H](O)C[C@]3(C)[C@]2(C(=O)CO)O1", "note": "(stereo not given in full) [Budesonide]", "habituation to 1-s acoustic pulses": -1.73}, {"smiles": "Nc1nc(Cl)nc2c1ncn2[C@@H]1O[C@H](CO)[C@@H](O)[C@@H]1F", "note": "[Clofarabine]", "habituation to 1-s acoustic pulses": -0.305}, {"smiles": "CN(CCOc1ccc(CC2SC(=O)NC2=O)cc1)c1ccccn1", "note": "(stereo not given) [Rosiglitazone]", "habituation to 1-s acoustic pulses": 0.476}, {"smiles": "Cn1nnc2c(C(N)=O)ncn2c1=O", "note": "[Temozolomide]", "habituation to 1-s acoustic pulses": 4.01}, {"smiles": "O=C(O)CCCc1ccccc1", "note": "[Sodium 4-Phenylbutyrate]", "habituation to 1-s acoustic pulses": -4.19}, {"smiles": "O=C(O[C@@H]1C[C@@H]2C[C@H]3C[C@H](C1)N2CC3=O)c1c[nH]c2ccccc12", "note": "[Dolasetron mesylate]", "habituation to 1-s acoustic pulses": 2.06}, {"smiles": "Nc1cc(N2CCCCC2)nc(N)[n+]1[O-]", "note": "[Minoxidil]", "habituation to 1-s acoustic pulses": 5.2}, {"smiles": "CCOC(=O)[C@H](CCc1ccccc1)N[C@H]1CCc2ccccc2N(CC(=O)O)C1=O", "note": "[Benazepril hydrochloride]", "habituation to 1-s acoustic pulses": 3.08}, {"smiles": "CCOc1ccccc1OCCN[C@H](C)Cc1ccc(OC)c(S(N)(=O)=O)c1", "note": "[Tamsulosin hydrochloride]", "habituation to 1-s acoustic pulses": -0.195}, {"smiles": "OC(CNCC(O)C1CCc2cc(F)ccc2O1)C1CCc2cc(F)ccc2O1", "note": "(stereo not given) [Nebivolol hydrochloride]", "habituation to 1-s acoustic pulses": -9.34}, {"smiles": "Cc1cccc(C)c1OCC(C)N", "note": "(stereo not given) [Mexiletine hydrochloride]", "habituation to 1-s acoustic pulses": 5.97}, {"smiles": "Nc1ccn([C@@H]2O[C@H](CO)[C@@H](O)C2(F)F)c(=O)n1", "note": "[Gemcitabine hydrochloride]", "habituation to 1-s acoustic pulses": -2.82}, {"smiles": "CC[C@H]1OC(=O)[C@H](C)[C@@H](O[C@H]2C[C@@](C)(OC)[C@@H](O)[C@H](C)O2)[C@H](C)[C@@H](O[C@@H]2O[C@H](C)C[C@H](N(C)C)[C@H]2O)[C@](C)(O)C[C@@H](C)CN(C)[C@H](C)[C@@H](O)[C@]1(C)O", "note": "[Azithromycin]", "habituation to 1-s acoustic pulses": 4.52}, {"smiles": "CC(=O)NC[C@H]1CN(c2ccc(N3CCOCC3)c(F)c2)C(=O)O1", "note": "[Linezolid]", "habituation to 1-s acoustic pulses": -2.78}, {"smiles": "CC(C)(C(=O)O)c1ccc(C(O)CCCN2CCC(C(O)(c3ccccc3)c3ccccc3)CC2)cc1", "note": "(stereo not given) [Fexofenadine hydrochloride]", "habituation to 1-s acoustic pulses": 0.783}, {"smiles": "Cc1cc2c(s1)Nc1ccccc1N=C2N1CCN(C)CC1", "note": "[Olanzapine]", "habituation to 1-s acoustic pulses": 0.145}, {"smiles": "CCc1nc(N)nc(N)c1-c1ccc(Cl)cc1", "note": "[Pyrimethamine]", "habituation to 1-s acoustic pulses": 5.04}, {"smiles": "CN1CCN2c3ncccc3Cc3ccccc3C2C1", "note": "(stereo not given) [Mirtazapine]", "habituation to 1-s acoustic pulses": -2.79}, {"smiles": "CN1CC[C@@H](NC(=O)Nc2ccc(C#N)cc2)C[C@@H]1c1nc2ccccc2[nH]1", "habituation to 1-s acoustic pulses": -0.957}, {"smiles": "CNCc1ccc(-c2[nH]c3cc(F)cc4c3c2CCNC4=O)cc1", "note": "[Rucaparib camsylate]", "habituation to 1-s acoustic pulses": 4.21}, {"smiles": "COc1c(C)c2c(c(O)c1C/C=C(\\C)CCC(=O)OCCN1CCOCC1)C(=O)OC2", "note": "[Mycophenolate mofetil]", "habituation to 1-s acoustic pulses": 0.172}, {"smiles": "CC(C)c1nc(CN(C)C(=O)N[C@H](C(=O)N[C@@H](Cc2ccccc2)C[C@H](O)[C@H](Cc2ccccc2)NC(=O)OCc2cncs2)C(C)C)cs1", "note": "[Ritonavir]", "habituation to 1-s acoustic pulses": -0.262}, {"smiles": "COc1ccccc1OCCNCC(O)COc1cccc2[nH]c3ccccc3c12", "note": "(stereo not given) [Carvedilol]", "habituation to 1-s acoustic pulses": 2.04}, {"smiles": "CCN(Cc1ccncc1)C(=O)C(CO)c1ccccc1", "note": "(stereo not given) [Tropicamide]", "habituation to 1-s acoustic pulses": -1.73}, {"smiles": "CC(C)(C)NC(=O)[C@@H]1C[C@@H]2CCCC[C@@H]2CN1C[C@@H](O)[C@H](Cc1ccccc1)NC(=O)[C@H](CC(N)=O)NC(=O)c1ccc2ccccc2n1", "note": "[Saquinavir mesylate]", "habituation to 1-s acoustic pulses": -0.0249}, {"smiles": "CC(C)N(CCCCOCC(=O)NS(C)(=O)=O)c1cnc(-c2ccccc2)c(-c2ccccc2)n1", "note": "[Selexipag]", "habituation to 1-s acoustic pulses": -0.45}, {"smiles": "CCc1ccc(CCOc2ccc(CC3SC(=O)NC3=O)cc2)nc1", "note": "(stereo not given) [Pioglitazone hydrochloride]", "habituation to 1-s acoustic pulses": 0.476}, {"smiles": "CC(C)c1ccc2oc3nc(N)c(C(=O)O)cc3c(=O)c2c1", "note": "[Amlexanox]", "habituation to 1-s acoustic pulses": -1.39}, {"smiles": "CCCCC(=O)N(Cc1ccc(-c2ccccc2-c2nnn[nH]2)cc1)[C@H](C(=O)O)C(C)C", "note": "[Valsartan]", "habituation to 1-s acoustic pulses": 2.82}, {"smiles": "Cc1ccc(O)c([C@H](CCN(C(C)C)C(C)C)c2ccccc2)c1", "note": "[Tolterodine L-tartrate]", "habituation to 1-s acoustic pulses": -4.35}, {"smiles": "COc1ccc([C@@H]2Sc3ccccc3N(CCN(C)C)C(=O)[C@@H]2OC(C)=O)cc1", "note": "[Diltiazem hydrochloride]", "habituation to 1-s acoustic pulses": -0.578}, {"smiles": "COC(c1ccccc1)(c1ccccc1)[C@H](Oc1nc(C)cc(C)n1)C(=O)O", "note": "[Ambrisentan]", "habituation to 1-s acoustic pulses": 1.34}, {"smiles": "CC1=Nc2ccc(Cl)cc2S(=O)(=O)N1", "note": "[Diazoxide]", "habituation to 1-s acoustic pulses": 9.12}, {"smiles": "COc1ccc(-c2ccc3cc(C(=O)O)ccc3c2)cc1C12CC3CC(CC(C3)C1)C2", "note": "[Adapalene]", "habituation to 1-s acoustic pulses": 2.52}, {"smiles": "C#CCN[C@@H]1CCc2ccccc21", "note": "[Rasagiline mesylate]", "habituation to 1-s acoustic pulses": 2.65}]}]}
